Results from PubChem BioAssay (EPA / NIEHS).
Inconclusive results are not listed. The source made the active and inactive calls. How the source made its calls, unless noted: active means hit-call score of the fitted dose curve at least 0.9, where 1 is the maximum; inactive means score below 0.9.

Key:
[1] = CCTE_Simmons_MITO_basal_resp_rate: CCTE's HepG2 Seahorse XF Respirometric Screening Assay at Basal Respiratory State, Simmons Lab (AID 2284001); details: actives raise or lower the signal
Procedure, shortened: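 HepG2 respirometry; 7-pt titration 125 nM–100 uM final; kinetic OCR at 6 min intervals for 72 min; n=3 biological, technical singles; DMSO baseline, gain or loss fit; fenpyroximate (decrease) and 2,4-DNP (increase) controls.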

[2] = CCTE_Simmons_MITO_max_resp_rate: CCTE's HepG2 Seahorse XF Respirometric Screening Assay at Maximal Respiratory State [uncoupled], Simmons Lab (AID 2284002); details: actives raise or lower the signal
Procedure, shortened: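 HepG2 oxygen consumption was read on a Seahorse XF96 after FCCP uncoupler injection, following test compound injection; 7 concentrations, 125 nM–100 uM final, three biological replicates. Bidirectional fitting against DMSO vehicle baseline.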

[3] = CCTE_Simmons_MITO_inhib_resp_rate: CCTE's HepG2 Seahorse XF Respirometric Screening Assay at Inhibited Respiratory State [full ETC block], Simmons Lab (AID 2284006); details: actives raise or lower the signal
Procedure, shortened: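 Compound injected onto HepG2 cells (125 nM–100 uM final, 7 points); FCCP then rotenone/antimycin A added. Oxygen consumption read every 6 min (3 min mix, 3 min measure) for 72 min. Inhibited-state OCR fitted against DMSO.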

[4] = CCTE_Simmons_MITO_viability: CellTiter-Glo Viability Assessment for CCTE's HepG2 Seahorse XF Respirometric Screening Assay [post-hoc], Simmons Lab (AID 2284007; active means hit-call score of the fitted dose curve at least 0.9, where 1 is the maximum;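 on AC50: cells exposed to chemical for 90 min before the ATP read; actives lower ATP signal relative to DMSO baseline meaning reduced viability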)
Procedure, shortened: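 After the Seahorse oxygen-consumption sequence (basal, FCCP, rotenone/antimycin A; 72 min total), HepG2 viability was scored as ATP content by bioluminescence. Chemicals ran at seven concentrations up to 100 uM final for 90 min.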

[5] = CCTE_Shafer_MEA_acute_spike_number: CCTE's Neural Acute Assay for Total Number of Spikes, Shafer Lab (AID 2284008);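 on AC50: curve fitted for decrease in spike count so AC50 reflects inhibitors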
Procedure, shortened: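 Primary rat cortical neurons on 16-electrode MEA wells; on DIV 13 or 15, 40-min baseline then 40-min recording with compound (0.03-40 uM) at 37 C. Spikes detected at 8x rms noise; percent change versus baseline, DMSO as negative control.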

[6] = CCTE_Shafer_MEA_acute_firing_rate_mean: CCTE's Neural Acute Assay for Mean Firing Rate, Shafer Lab (AID 2284009);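 further: analyzed for loss of signal so actives lower firing rate relative to DMSO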
Procedure, shortened: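 Percent change in well-mean firing rate was derived from extracellular spikes detected at 8x rms noise (300-5000 Hz band-pass) before and after a 40-min compound exposure. Cultures were primary rat cortical neurons, tested at 0.03-40 uM.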

[7] = CCTE_Harrill_HTTr_Viability_MCF7: CCTE's 6-hour Cell Viability Assessment for the High-Throughput Transcriptomics (HTTr) Platform, in MCF-7 cells cultured in DMEM + 10% fetal bovine serum, Harrill Lab (AID 2284010)
Procedure, shortened: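 Cells were dosed with chemicals in an eight-point dilution series, imaged 6 hours later for propidium iodide uptake, and the endpoint was analyzed by bidirectional fitting against DMSO as negative control.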

[8] = CCTE_Harrill_HTTr_Apoptosis_MCF7: CCTE's 6-hour Apoptosis Assessment for the High-Throughput Transcriptomics (HTTr) Platform, in MCF-7 cells cultured in DMEM + 10% fetal bovine serum, Harrill Lab (AID 2284011)
Procedure, shortened: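 MCF-7 cells in DMEM + 10% fetal bovine serum were exposed to chemicals for 6 hours over an eight-point dilution series. Caspase-3/7 activation was imaged by high content imaging with CellEvent Caspase 3/7 Green; bidirectional fitting used DMSO as baseline.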

[9] = CCTE_Harrill_HTTr_CellCount_MCF7: CCTE's Cell Proliferation Assessment for the High-Throughput Transcriptomics (HTTr) Platform, Harrill Lab (AID 2284012; active means hit-call score of the fitted dose curve at least 0.9, where 1 is the maximum;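 further: count of Hoechst-stained nuclei per well by high-content imaging in MCF-7 cells; cells exposed to compound for six hours; intended direction is loss of nuclei count meaning fewer cells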)
Procedure, shortened: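 Chemicals in eight-point dilution series are added to MCF-7 cells for six hours, nuclei are stained with Hoechst and imaged, and per-well nuclei counts are fitted in both directions relative to DMSO controls.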

[10] = CCTE_Shafer_MEA_acute_burst_number: CCTE's Neural Acute Assay for Single-Electrode Bursts, Shafer Lab (AID 2284013)
Procedure, shortened: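 Spontaneous network activity of primary rat cortical neurons was recorded extracellularly on microelectrode arrays at 37 C, with 40-min periods before and during exposure to 0.03-40 uM compound on DIV 13 or 15.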

[11] = CCTE_Shafer_MEA_acute_burst_duration_mean: CCTE's Neural Acute Assay for Mean Burst Duration, Shafer Lab (AID 2284014);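 further: hits are decreases in mean burst duration relative to DMSO controls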
Procedure, shortened: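 Read-out is the per-well percent change in mean burst duration (first to last spike within a single-electrode burst) between 40-min recordings before and after compound. Cultures were primary rat cortical neurons on MEAs, dosed at 0.03-40 uM on DIV 13 or 15.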

[12] = CCTE_Shafer_MEA_acute_per_burst_spike_number_mean: CCTE's Neural Acute Assay for Average Number of Spikes Per Burst, Shafer Lab (AID 2284015);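 further: hits are decreases in mean spikes per burst versus baseline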
Procedure, shortened: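 Rat primary cortical neurons on 48-well MEAs (DIV 13 or 15) were treated with 0.03-40 uM compound at 37 C. Mean spikes per burst over 40 min were recorded before and after exposure and expressed as percent change from baseline, relative to DMSO.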

[13] = CCTE_Shafer_MEA_acute_interburst_interval_mean: CCTE's Neural Acute Assay for Mean Interburst Interval, Shafer Lab (AID 2284016);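 further: percent change of mean interburst interval versus each well's own pre-dose baseline; curves fitted for decrease in interburst interval relative to DMSO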
Procedure, shortened: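 Rat primary cortical neurons on 48-well MEAs at DIV 13 or 15 were exposed acutely to 0.03-40 uM. Spikes detected at 8x rms noise, 37 C. Mean interburst interval from 40 min recordings expressed as percent change from 40 min pre-treatment baseline.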

[14] = CCTE_Shafer_MEA_acute_burst_percentage_mean: CCTE's Neural Acute Assay for Percentage of Spikes in a Burst, Shafer Lab (AID 2284017);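 further: curve fitted for loss of signal so potency reflects decreased burst percentage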
Procedure, shortened: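 Primary rat cortical neurons on 48-well MEA plates, treated on DIV 13 or 15 at 0.03-40 uM. Spikes detected at 8x rms noise at 37C; percent change from 40-min baseline to 40-min post-dose recording, fitted versus DMSO.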

[15] = target: Nucleoli Translocation, AR (gene 367) (UniProt P10275); assay: UPITT_HCI_U2OS_AR_TIF2_Nucleoli_Antagonist: University of Pittsburgh U2OS Androgen Receptor-Transcriptional Intermediary Factor 2 (AR-TIF2) Antagonism High Content Imaging Assay for Nucleoli Translocation (AID 2283997; active means hit-call score of the fitted dose curve at least 0.9, where 1 is the maximum)
Sequence of Nucleoli Translocation, AR (gene 367) (P10275 whole entry, looked up, the tested form may be a part): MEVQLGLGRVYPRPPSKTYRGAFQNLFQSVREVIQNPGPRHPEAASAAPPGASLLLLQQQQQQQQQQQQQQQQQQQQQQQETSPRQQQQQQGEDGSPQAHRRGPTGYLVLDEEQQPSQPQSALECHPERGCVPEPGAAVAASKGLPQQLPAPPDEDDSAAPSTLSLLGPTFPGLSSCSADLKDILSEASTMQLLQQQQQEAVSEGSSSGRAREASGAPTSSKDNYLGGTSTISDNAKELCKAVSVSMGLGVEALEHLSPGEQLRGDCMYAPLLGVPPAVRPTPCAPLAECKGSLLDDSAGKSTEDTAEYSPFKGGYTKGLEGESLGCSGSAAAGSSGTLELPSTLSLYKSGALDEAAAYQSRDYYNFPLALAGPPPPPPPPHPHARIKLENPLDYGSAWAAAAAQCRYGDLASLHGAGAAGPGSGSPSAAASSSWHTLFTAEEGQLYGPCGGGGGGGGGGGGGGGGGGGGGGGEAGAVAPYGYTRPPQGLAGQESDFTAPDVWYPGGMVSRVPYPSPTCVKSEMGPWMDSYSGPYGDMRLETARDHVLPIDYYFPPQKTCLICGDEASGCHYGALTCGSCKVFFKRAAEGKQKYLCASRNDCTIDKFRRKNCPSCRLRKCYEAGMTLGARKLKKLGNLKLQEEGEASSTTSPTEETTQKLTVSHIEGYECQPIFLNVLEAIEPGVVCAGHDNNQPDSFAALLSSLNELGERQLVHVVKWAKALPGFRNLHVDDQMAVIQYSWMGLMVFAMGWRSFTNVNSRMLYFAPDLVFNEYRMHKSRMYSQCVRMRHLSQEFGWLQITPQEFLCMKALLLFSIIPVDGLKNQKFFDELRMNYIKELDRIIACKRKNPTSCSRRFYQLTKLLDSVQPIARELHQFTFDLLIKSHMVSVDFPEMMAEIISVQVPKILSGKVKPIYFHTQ
Procedure, shortened: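 Measured quantity was AR-RFP fluorescence localized to nucleoli in engineered U2OS cells also bearing TIF2-GFP, acquired on automated high-content imagers. Primary testing used 20 uM compound; actives were confirmed in triplicate wells.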

[16] = target: Nucleoli Translocation, AR (gene 367) (UniProt P10275); assay: UPITT_HCI_U2OS_AR_TIF2_Nucleoli_Agonist: University of Pittsburgh U2OS Androgen Receptor-Transcriptional Intermediary Factor 2 (AR-TIF2) Agonism High Content Imaging Assay for Nucleoli Translocation (AID 2283998; active means hit-call score of the fitted dose curve at least 0.9, where 1 is the maximum)
Procedure, shortened: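 Cells express human AR fused to red fluorescent protein and TIF2 fused to GFP. Red fluorescence in the nucleolar region was quantified by high-content imaging and fitted as gain-of-signal against a DMSO baseline. Compounds were tested at 0.195 to 50 uM final (0.5% DMSO).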

[17] = target: Ratio of Nucleoli Translocation and Cytoplasm, AR (gene 367) (UniProt P10275); assay: UPITT_HCI_U2OS_AR_TIF2_Nucleoli_Cytoplasm_Ratio_Agonist: University of Pittsburgh U2OS Androgen Receptor-Transcriptional Intermediary Factor 2 (AR-TIF2) Agonism High Content Imaging Assay for Ratio of Nucleoli Translocation and Cytoplasm (AID 2284000; active means hit-call score of the fitted dose curve at least 0.9, where 1 is the maximum;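 further: hits raise the red nucleolar to cytoplasm ratio above vehicle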)
Sequence of Ratio of Nucleoli Translocation and Cytoplasm, AR (gene 367) (P10275 whole entry, looked up, the tested form may be a part): as above
Procedure, shortened: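 Read-out first: nucleolar-to-cytoplasm ratio of red (AR-RFP) signal, quantified by high-content imaging in U2OS cells co-expressing TIF2-GFP. Activity is scored as signal increase over DMSO. Single-point screening used 20 uM final (0.2% DMSO).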

[18] = test system: DIO1 (gene 1733); assay: CCTE_GLTED_hDIO1: CCTE's human Deiodinase 1 (DIO1) Inhibition Assay, Great Lakes Toxicology and Ecology Division (GLTED) Lab (AID 2283987; active means hit-call score of the fitted dose curve at least 0.9, where 1 is the maximum;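 further: isolated human DIO1 enzyme in a cell-free setup rather than cells; enzyme activity read as free iodide liberated from substrate via Sandell-Kolthoff colorimetry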)
Procedure, shortened: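 Cell-free human DIO1 enzyme was incubated with test chemical for 3 h, and iodide released from substrate was measured by Sandell-Kolthoff absorbance. Loss of signal versus DMSO baseline indicated inhibition; plates were run in triplicate.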

[19] = target: Ratio of Nucleoli Translocation and Cytoplasm, AR (gene 367) (UniProt P10275); assay: UPITT_HCI_U2OS_AR_TIF2_Nucleoli_Cytoplasm_Ratio_Antagonist: University of Pittsburgh U2OS Androgen Receptor-Transcriptional Intermediary Factor 2 (AR-TIF2) Antagonism High Content Imaging Assay for Ratio of Nucleoli Translocation and Cytoplasm (AID 2283999; active means hit-call score of the fitted dose curve at least 0.9, where 1 is the maximum;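 further: antagonists lower the DHT-driven ratio of nucleolar to cytoplasmic red signal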)
Procedure, shortened: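 Human osteosarcoma U2OS line, AR fused to RFP, coactivator TIF2 fused to GFP. Cpds 20 uM final, 0.2% DMSO (screen); 0.195–50 uM final, 0.5% DMSO (CRC). Endpoint: nucleoli/cytoplasm red signal ratio, DHT as baseline, loss-of-signal antagonist mode.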

Measured: AC50

CC(=O)N1CCN(c2ccc(OC[C@H]3CO[C@](Cn4ccnc4)(c4ccc(Cl)cc4Cl)O3)cc2)CC1
active: [1] 8.55 µM | [2] 12.7 µM | [3] 9.46 µM | [14] 33 µM
not listed: [15] | [16] | [17] | [18] | [19]
inactive: all other assays above

Cc1cc(F)ccc1-c1cc(N2CC[C@@H](O)[C@H]2CO)ncc1N(C)C(=O)C(C)(C)c1cc(C(F)(F)F)cc(C(F)(F)F)c1
inactive: [15] | [3] | [4] | [7] | [8] | [9]
active: [16] 40.8 µM | [17] 60.4 µM | [1] 40.8 µM | [2] 36.7 µM

CC/C(=C(/CC)c1ccc(O)cc1)c1ccc(O)cc1
active: [1] 8.17 µM | [2] 11.3 µM | [3] 6.72 µM | [4] 12 µM | [5] 8.49 µM | [6] 8.49 µM | [12] 6.76 µM | [14] 10.6 µM
inactive: [7] | [8] | [10] | [11] | [13]

OC12N=C(c3ccccc3)SC1Cc1cc(Cl)ccc12 (stereo not drawn)
active: [18] 21.1 µM | [5] 6.83 µM | [6] 6.86 µM | [10] 6.49 µM | [11] 20 µM | [13] 6.48 µM | [14] 32.6 µM
not listed: [15] | [16] | [17] | [19]
inactive: all other assays above

Cc1ccc(C(C)C)cc1
inactive: [15] | [16] | [19] | [17] | [7] | [8] | [9]

CCCCCCCCCCCC[N+](C)(C)C
inactive: [3] | [4] | [7] | [8] | [9]
active: [18] 83.2 µM | [2] 37.8 µM

O=C(O)c1ccccc1C(=O)OCc1ccccc1
inactive: [15] | [17] | [7] | [8] | [9]

OCCO
inactive: [15] | [16] | [19] | [17] | [7] | [8] | [9]
